{
  "source": "PubChem BioAssay AID449762",
  "about": "(Southern Research Specialized Biocontainment Screening …, 2010)",
  "note": "In all, about 330,000 compounds went through this assay and about 1,900 (0.58%) were called active. Not shown: some 4% with an inconclusive outcome. These entries were drawn from the full list. Potency and affinity values are given separately. Values without a mark were called inactive. Cut-off read from the data, not from the text of the source: inconclusive = inhibition above about 70% without an active follow-up result; inactive = below that.",
  "data": [
    {"assay": "M. tuberculosis growth inhibition, HTS (AID 449762);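 note: bacterial growth assessed after seven days of incubation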", "conditions": "M. tuberculosis H37Rv growth inhibition, 7H9 media; at 25 µM; active compounds read high", "units": {"inhibition": "%"}, "values": [
      {"compound": "COc1ccc(N2C(=O)/C(=C/c3cc(C)n(-c4ccc(C)cn4)c3C)C(=O)NC2=S)c(OC)c1", "inhibition": 3.48},
      {"compound": "COc1cc(/C=N/OCC(=O)Nc2cc(C)on2)ccc1OCc1ccccc1", "inhibition": -2.24},
      {"compound": "COc1ccc(/C=N/OCC(=O)Nc2cc(C)on2)cc1OC", "inhibition": -6.14},
      {"compound": "CSCC(=O)Nc1cc(C)on1", "inhibition": 7.76},
      {"compound": "Cc1cc(NC(=O)C(Cl)(Cl)Cl)no1", "inhibition": -0.63},
      {"compound": "CCCn1c(SCC(=O)Nc2ccccc2N2CCOCC2)nc2c1c(=O)n(C)c(=O)n2C", "inhibition": -9.47},
      {"compound": "CN(CCOc1ccc(Cl)cc1)C(=O)C1CCN(C(=O)c2ccc(F)cc2)CC1", "inhibition": -0.37},
      {"compound": "CCC(NC(=O)c1cc(COc2cncc(Cl)c2)on1)c1ccc(C)cc1", "note": "(configuration not stated)", "inhibition": 27.5},
      {"compound": "CCC(NC(=O)c1cc(COc2cncc(Cl)c2)on1)c1ccncc1", "note": "(configuration not stated)", "inhibition": 4.32},
      {"compound": "COc1cccc(NC(=O)CN(C)C(=O)c2ccccc2Sc2ccccc2C#N)c1", "inhibition": -24},
      {"compound": "CCOC(=O)c1cc(NC(=O)c2ccccc2)c(=O)n2c1oc1ccccc12", "inhibition": -3},
      {"compound": "Oc1c(C(c2ccccn2)N2CCCCC2)cc(Cl)c2cccnc12", "note": "(configuration not stated)", "inhibition": 3},
      {"compound": "Oc1c(C(c2cccs2)N2CCN(c3ccccc3)CC2)ccc2cccnc12", "note": "(configuration not stated)", "inhibition": 30.5},
      {"compound": "COC(=O)Cc1ccc(NC(=S)N2CCC(Cc3ccccc3)CC2)cc1", "inhibition": 6.07},
      {"compound": "O=C(C1=C[C@H](c2coc3ccccc3c2=O)C[C@H](OCCCCO)O1)N1CCN(Cc2ccccc2)CC1", "inhibition": 39.2},
      {"compound": "CC(CC(=O)Nc1cc([N+](=O)[O-])ccc1Cl)c1ccccc1", "note": "(configuration not stated)", "inhibition": 3.48},
      {"compound": "CC(CC(=O)Nc1ccc(F)c([N+](=O)[O-])c1)c1ccccc1", "note": "(configuration not stated)", "inhibition": -6.24},
      {"compound": "CSCC[C@H](NC(=O)C1CCN(S(=O)(=O)c2ccc(C)cc2)CC1)C(=O)NCC1CCCO1", "note": "(some centres not stated)", "inhibition": -8.31},
      {"compound": "Cc1occc1-c1nnc(SCc2nnc(-c3ccc(Cl)cc3)o2)n1C", "inhibition": -6.71},
      {"compound": "C[C@@H]1C[C@H]2[C@@H]3CCC4=CC(=O)C=C[C@]4(C)[C@@]3(F)[C@@H](O)C[C@]2(C)[C@H]1C(=O)CO", "inhibition": 18.9},
      {"compound": "Cc1cccc(C)c1NC(=O)Cn1nnc(-c2ccc(CN3CCC(C)CC3)cc2)n1", "inhibition": 5.96},
      {"compound": "COC(=O)N/N=C\\c1ccccc1OC/C=C/c1ccccc1", "inhibition": 7.83},
      {"compound": "CCOc1ccc(-c2cc(C)[n+](CCN3CCOCC3)c(-c3ccc(OCC)cc3)c2)cc1", "inhibition": 12.3},
      {"compound": "CCOc1ccc(-c2cc(C)[n+](CCO)c(-c3ccc(OCC)cc3)c2)cc1", "inhibition": 4.23},
      {"compound": "COC(=O)/C(=C/Nc1ccccc1)[N+](=O)[O-]", "inhibition": -4.18},
      {"compound": "Cc1ccc(NC(=O)CS(=O)CC(=O)N(CC(=O)NC2CCCC2)c2ccc3c(c2)OCCO3)cc1", "note": "(configuration not stated)", "inhibition": -4.13},
      {"compound": "COc1cccc(CNCc2ccc(OC)cc2OC)c1", "inhibition": 1.71},
      {"compound": "COc1ccc(CNCc2ccc3ccccc3c2)c(OC)c1", "inhibition": 12.2},
      {"compound": "CCn1c2ccccc2c2cc(CN3CCN(S(=O)(=O)CC)CC3)ccc21", "inhibition": 10.3},
      {"compound": "CCn1c2ccccc2c2cc(CN3CCN(S(C)(=O)=O)CC3)ccc21", "inhibition": 7.91},
      {"compound": "CCn1cc(C(=O)N2CCCC(CO)(Cc3ccccc3C)C2)cn1", "note": "(configuration not stated)", "inhibition": 0.25},
      {"compound": "COc1cc2oc(=O)ccc2cc1[C@H](O)[C@@H](O)C(C)(C)O", "inhibition": -11.1},
      {"compound": "COc1ccc(-c2c[n+]3c(n2-c2ccccc2)CCCCC3)cc1", "inhibition": -4.08},
      {"compound": "COc1ccc(-c2c[n+](CC(=O)c3ccccc3)c3n2CCCCC3)cc1", "inhibition": 1.09},
      {"compound": "CSc1nn(-c2ccc(C(=O)OC(C(=O)NC(N)=O)C(C)C)cc2)c(=S)s1", "note": "(configuration not stated)", "inhibition": 50.6},
      {"compound": "CC(C)NC(=O)NC(=O)COC(=O)c1ccc(OC(F)(F)F)cc1", "inhibition": 14.2},
      {"compound": "O=C(CN1CCN(S(=O)(=O)c2cccc(F)c2)CC1)NCC1(N2CCOCC2)CCCCC1", "inhibition": 6.01},
      {"compound": "CC(C)(C)C(=O)Nc1cc(C(F)(F)F)ccc1-n1ccnc1", "inhibition": -0.21},
      {"compound": "Fc1ccc(-n2c(Cn3nnc4ccccc43)n[nH]c2=S)cc1", "inhibition": -5.75},
      {"compound": "COc1ccccc1NC(=O)c1ccc(NC(=O)CSc2nncn2C)cc1", "inhibition": 7.82},
      {"compound": "COc1ccccc1NC(=O)CSc1nnnn1C", "inhibition": -4.82},
      {"compound": "COc1ccccc1NS(=O)(=O)c1ccc2ccccc2c1", "inhibition": 7.83},
      {"compound": "CC1CCc2sc(C(=O)NCc3ccccn3)cc2C1", "note": "(configuration not stated)", "inhibition": 4.08},
      {"compound": "O=C(Nc1cccc2ccccc12)c1ccc([N+](=O)[O-])cc1", "inhibition": 5.16},
      {"compound": "CCOC(=O)C1CCCCN1S(=O)(=O)c1cc2c(cc1C)NC(=O)CO2", "note": "(configuration not stated)", "inhibition": -3.9},
      {"compound": "CCN(C(=O)Cn1ccc(C(F)(F)F)n1)c1c(N)n(Cc2ccccc2)c(=O)[nH]c1=O", "inhibition": -10},
      {"compound": "O=C(COc1ccc([N+](=O)[O-])cc1)NNC(=S)NC(=O)c1ccc(Br)cc1", "inhibition": 10.5},
      {"compound": "Cc1ccc(S(=O)(=O)N(C)c2ccc(OCC(=O)OCc3c(C)noc3C)cc2)cc1", "inhibition": 47.9},
      {"compound": "Cc1ccc(S(=O)(=O)N(C)c2ccc(OCC(=O)OCC(=O)N(CC#N)c3ccccc3)cc2)cc1", "inhibition": 15.9},
      {"compound": "COc1ccc2[nH]cc(C3=CCNCC3)c2c1", "inhibition": 67.9},
      {"compound": "CN1CC=C(c2c[nH]c3ccccc23)CC1", "inhibition": -13.7},
      {"compound": "CCOc1cc(C2C3=C(CC(C)(C)CC3=O)N(CCCOC)C3=C2C(=O)CC(C)(C)C3)ccc1OC", "inhibition": 1.22},
      {"compound": "CC(=O)Nc1ccc2c(c1)nc1n2CCOC1", "inhibition": 8.99},
      {"compound": "Cc1ccc(N(CC(=O)Nc2cc(Cl)ccc2Oc2ccccc2)S(C)(=O)=O)cc1C", "inhibition": 13.8},
      {"compound": "Cc1nn(-c2ccccc2)c(N)c1N=Nc1ccccc1", "inhibition": -2.88},
      {"compound": "Cc1nn(-c2ccccc2)c(N)c1N=Nc1ccc2ccccc2c1", "inhibition": 56.7},
      {"compound": "O=c1c2sccc2nc(SCc2ccc([N+](=O)[O-])cc2)n1Cc1ccccn1", "inhibition": 4.82},
      {"compound": "O=C(CSc1nnnn1-c1ccc2c(c1)OCCO2)N1CCc2ccccc21", "inhibition": 5.18},
      {"compound": "O=C(CCc1n[nH]c(=O)[nH]c1=O)N1CCOCC1", "inhibition": -14.1},
      {"compound": "CCCNC(=O)c1cccc(COc2ccccc2OC)c1", "inhibition": 3.61},
      {"compound": "Cc1nc2ccccn2c(=O)c1CCN1CCC(C(=O)c2ccc(F)cc2)CC1", "inhibition": -4.74},
      {"compound": "Cc1nc2sccn2c(=O)c1S(=O)(=O)N1CCN(c2ccc(F)cc2)CC1", "inhibition": 8.78},
      {"compound": "CCCNC(=S)N(Cc1cc2cc(C)ccc2n2nnnc12)CC(C)(C)CN(C)C", "inhibition": 18.8},
      {"compound": "CNCCNC[C@H](Cc1cccc2ccccc12)NCCc1ccccc1", "inhibition": -2.82},
      {"compound": "CSCC[C@H](NC(=O)OC(C)(C)C)C(=O)NCC1CCC(C(=O)N[C@@H](Cc2ccccc2)C(=O)O)CC1", "note": "(some centres not stated)", "inhibition": 2.33},
      {"compound": "C=CCOc1ccccc1CNCCNC(=O)c1nonc1N", "inhibition": -4.17},
      {"compound": "CCCCCOC(=O)Cn1c(SCC(=O)Nc2ccccc2)nc2c1c(=O)[nH]c(=O)n2C", "inhibition": -7.54},
      {"compound": "O=C(c1cc([N+](=O)[O-])ccc1N1CCOCC1)N1CCN(S(=O)(=O)c2ccc(F)cc2)CC1", "inhibition": -2.15},
      {"compound": "C/C(=N\\NC(=O)c1cc2ccccc2cc1O)c1cccs1", "inhibition": -0.54},
      {"compound": "C/C(=N/NC(=O)c1cc2ccccc2cc1O)c1ccco1", "inhibition": 66.3},
      {"compound": "N#CCCN(C(=O)COC(=O)c1nc(Cl)ccc1Cl)c1ccccc1", "inhibition": -6.38},
      {"compound": "C=CCn1c(C(C)NC(=O)c2cccs2)n[nH]c1=S", "note": "(configuration not stated)", "inhibition": -3.28},
      {"compound": "OCCCNc1nccc(-c2cc(Nc3cccc(Cl)c3)ncn2)n1", "inhibition": 5.56},
      {"compound": "CCC(C)Oc1cc(-c2ccnc(Nc3cccc(Cl)c3)n2)ccn1", "note": "(configuration not stated)", "inhibition": 63.7},
      {"compound": "Cc1ccc(-c2nnn(CC(=O)N(c3cccc(F)c3)C(C(=O)NC3CCCC3)c3ccncc3)n2)o1", "note": "(configuration not stated)", "inhibition": 0.25},
      {"compound": "COCCCNC(=O)CSc1ccc(Cl)cc1", "inhibition": -2.16},
      {"compound": "CCN(c1ccccc1)S(=O)(=O)c1ccc(OC)c(N=N/C(C(=O)Nc2ccccc2)=C(/C)O)c1", "inhibition": 10.8},
      {"compound": "O=C(NCC(c1ccco1)N1CCOCC1)c1cccc([N+](=O)[O-])c1", "note": "(configuration not stated)", "inhibition": 1.76},
      {"compound": "CC(C)NCC(O)COC1CCC(C(C)(C)C)CC1", "note": "(configuration not stated)", "inhibition": -7.84},
      {"compound": "CC[C@H](C)[C@@H](CN[C@H](CCCCNC)CNC)NCC1CCCC1", "inhibition": 4.48},
      {"compound": "Cc1ccc(C2C3=C(CC(C)(C)CC3=O)OC3=C2C(=O)CC(C)(C)C3)cc1", "inhibition": -4.24},
      {"compound": "Cc1onc(-c2ccccc2)c1C(=O)OCC(=O)N1CCC(C)CC1", "inhibition": -0.29},
      {"compound": "CSc1nnc(C)c(/C=C/NOCc2ccc(Cl)cc2)n1", "inhibition": -4.59},
      {"compound": "CCc1ccc2c(c1)cc(CN(C(=S)Nc1ccc(Cl)cc1)C1CC1)c1nnnn12", "inhibition": -13.5},
      {"compound": "Cn1cnc2cc(NCc3cccs3)ccc21", "inhibition": 2.02},
      {"compound": "Cc1ccccc1-n1cnc2cc(NCc3cccs3)ccc21", "inhibition": 59.7},
      {"compound": "CCn1c(SC(C)C(=O)N2CCOCC2)nc2sc(C)c(C)c2c1=O", "note": "(configuration not stated)", "inhibition": -0.24},
      {"compound": "CCC(C)[C@H](NC(=O)C1CC(=O)N(c2ccc3c(c2)OCCO3)C1)C(=O)NC1CCCC1", "note": "(some centres not stated)", "inhibition": -2.76},
      {"compound": "COC(=O)c1ccc2c(c1)C(=O)N(C1CCCCC1)C2=O", "inhibition": 48.9},
      {"compound": "CCC(=O)Nc1ccc2c(c1)C(=O)N(C1CCCCC1)C2=O", "inhibition": 12.2},
      {"compound": "CN(CCC#N)C(=O)COC(=O)c1ccc2c(c1)C(=O)N(C1CCCCC1)C2=O", "inhibition": 11.1},
      {"compound": "O=C(O)COc1ccc(NC(=O)c2ccc3c(c2)C(=O)N(C2CCCCC2)C3=O)cc1", "inhibition": -5.81}
    ]}
  ]
}
